Our source for the growth values is PubChem BioAssay (NCI).

About 83,000 compounds went through this panel and 20% of them were active in at least one assay; those are over-represented in the sample as a whole.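 Single-dose data. Exposure time 48 hours. Values below 10 considered active.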 A number with no mark means an inactive call. Calls of active or inactive are those of the source.

Holding throughout (assay): NCI-60 one-dose screen, 48 h (100 = growth as untreated, 0 = no growth, -100 = all killed)
Holding throughout (conditions): 10 µM unless noted

Test [1] deals with SK-MEL-2 melanoma.
Test [2] relates to SN12C renal.
Test [3] has as its system UO-31 renal.
The subject of test [4] is TK-10 renal.
The test system of test [5] is ACHN renal.
Test [6] has as its system CAKI-1 renal.
Test [7] has as its system CCRF-CEM leukemia.
Test [8] relates to MOLT-4 leukemia.
The subject of test [9] is A498 renal.

`O=C(Nc1cccc(-n2cc(-c3ccncc3)c(-c3ccc(Cl)c(O)c3)n2)c1)Nc1cccc(C(F)(F)F)c1`: the growth in test [1] was -25.7% (active); in test [2] it was 14.6%; in test [3], 24.8%; in [4], 21.9%; in [5] it was 11.2%; in test [6], 30.1%. Further, the growth in test [7] is 10.6%; in test [8], 12.5%.

Consider `CN1C=CN(Cc2ccc(-c3ccccn3)nc2)[CH-]1.CN1C=CN(Cc2ccc(-c3ccccn3)nc2)[CH-]1.[Au+3]`, for which the growth in test [1] was 46.5%; in test [2] it was 41.3%; in test [3] it was 83.5%; in test [4], 67.4%; in test [5], 81.7%; in [6] it was 67.6%. In addition, the growth in test [7] was 6.2% (active); in [8] it was 11.3%.

In the case of `COc1ccc(-c2c(N)n[nH]c2-c2cc(OC)c3c(c2)OCCO3)cc1`, the growth in [1] was 64.8%; in [2], 88.7%; in [3] it was 92%; in test [4], 71.3%; in test [6], 70.3%; in test [9] it was 71.4%. Besides, the results for the growth in test [7] and in test [8] were 73.7% and 61.3%, respectively.

As to `O=[N+]([O-])c1ccc(/C=C/C2(CCl)OCCO2)cc1`, the growth is 91.7% in [1]; 102% in [2]; 95.3% in test [3]; 103% in test [4]; 116% in [5]; 113% in test [9]. Further, the values for the growth in test [7] and in [8] were 62.4% and 45.8%, respectively.

For `COc1cc(Nc2nc(N[C@H]3CCCC[C@@H]3N)nc3cc[nH]c(=O)c23)cc(OC)c1`, the growth in [1] is 41.7%; in test [2], 33.2%; in [4] it was 66.5%; in test [5], 44.7%; in [6], 51.4%; in test [9] it was 12.4%. The values for the growth in test [7] and in test [8] were -2.71% (active) and 3.76% (active), respectively.

On to `c1cc2[nH]ncc2cc1-c1nc2ccc3[nH]ncc3c2c2c1CCC2`, for which the growth in test [1] is 19%; in [2], 63.9%; in test [3], 38%; in test [4], 30.8%; in test [5] it was 23.8%; in [6], 23.3%. In addition, the growth was -3.31% (active) in test [9], 30.2% in test [7] and 20.9% in test [8].

On to `Cc1ccc(-c2csc(NC(=O)CCCCl)n2)cc1`, for which the growth was 92.2% in test [1]; 89.2% in test [2]; 74.5% in test [3]; 98.8% in [4]; 99.2% in test [5]; 91.6% in [6]. Besides, the results for the growth in test [9], in test [7] and in test [8] were 82.3%, 96.3% and 79.1%, respectively.

With `COc1ccc(-c2nc3sc(-c4cc(OC)c(OC)c(OC)c4)nn3c2/C=C2/C(=O)Nc3ccc(F)cc32)cc1`, the growth in [1] was -10.8% (active); in test [2], -29.2% (active); in test [3], -33.4% (active); in test [4] it was -52.2% (active); in test [5] it was -15.7% (active); in test [6] it was 4.52% (active). Besides, in [7], the growth is 20.6%.

Consider `COc1ccc(S(=O)(=O)Nc2cc(/C=C\c3cc(OC)c(OC)c(OC)c3)cc(OC)c2OC)cc1`, for which the growth is 18.3% in test [1]; 23.3% in test [2]; 21% in [3]; 64.9% in [4]; 26.4% in [5]; 22.9% in test [6]. The growth in test [7] is 13.7%.

In the case of `Brc1ccc(-c2[nH]ncc2-c2c[nH]c3ccccc23)cc1`, the growth in test [1] is 109%; in test [2] it was 88.5%; in test [3] it was 57.4%; in test [4], 129%; in [5] it was 96.5%; in test [6], 86.7%. Further, the results for the growth in test [9], in test [7] and in [8] were 65.1%, 54.7% and 70.3%, respectively.

Regarding `C=C1C(=O)O[C@H]2[C@H]1CC/C(COC(=O)NCc1ccccc1OC)=C\CC[C@@]1(C)O[C@@H]21`, the growth is 60.6% in test [1]; 23.4% in test [2]; 20.6% in [4]; 6.65% (active) in test [5]; 13.7% in test [6]; 67.1% in test [9]. Further, the growth in test [7] was 6.8% (active).

Turning to `Cc1ccc(Nc2nnc(-c3ccc(Cl)cc3)o2)c(C)c1`, the growth in test [1] was 67.9%; in [2], 97.7%; in [3] it was 82.6%; in test [4], 102%; in [5], 95.7%; in [6], 89.6%. The growth in [9] was 81.6%; in [7] it was 83.3%; in test [8], 61.7%.

`O=S(=O)(NCCNc1nccc(-c2c(-c3ccc(O)cc3)nc3sccn23)n1)c1cccc2ccccc12`: the growth in [1] is 124%; in [2], 97.7%; in [3] it was 85.1%; in [4], 98.2%; in test [5], 107%; in [6], 99.7%. In addition, the growth is 104% in test [9], 97.8% in test [7] and 87.6% in test [8].

For the compound `O=C(Nc1cccc(-n2cc(-c3ccncc3)c(-c3ccc(Cl)c(O)c3)n2)c1)Nc1cc(C(F)(F)F)cc(C(F)(F)F)c1`, the growth is -73.7% (active) in test [1]; -36.1% (active) in [2]; -34.4% (active) in test [3]; -24.6% (active) in test [4]; 8.48% (active) in test [5]; 8.94% (active) in test [6]. Besides, the growth in test [9] is -18.6% (active); in test [7], -16% (active); in [8] it was -18.5% (active).

Regarding `COc1cc(-c2nn(-c3cccc(NC(=O)c4ccccc4)c3)cc2-c2ccncc2)ccc1Cl`, the growth in test [1] is -42.5% (active); in test [2], 28.8%; in [3], 29.8%; in test [4], 31%; in test [5] it was 32.3%; in [6] it was 40.6%. Also, the figures for the growth in test [9], in [7] and in test [8] were -23.2% (active), 2.06% (active) and 0.658% (active), respectively.

On to `CC(C)(C)c1[nH]nc2c1C(c1cc3ccccc3[nH]c1=O)Nc1cc(C(=O)Nc3ccc(Cl)cc3)ccc1N2` (stereo not drawn), for which the growth in test [1] was 77.9%; in [2], 71.1%; in test [3], 83.8%; in [4] it was 105%; in test [5], 84.2%; in [6], 94.9%. The growth in [9] is 66.3%; in [8] it was 18.5%.

For the compound `Fc1ccc(Nc2nc(NCCNc3ccnc4cc(Cl)ccc34)nc(N3CCOCC3)n2)cc1`, the growth is 50.7% in test [1]; 63.8% in [2]; 45.2% in test [3]; 86.2% in test [4]; 55.4% in [5]; 76.9% in test [6]. Moreover, the growth in [7] was 49.1%; in test [8], 25.2%.

Regarding `Cc1cc(C)n(-c2nnc3n2N=C(c2ccc(-c4ccccc4)cc2)CS3)n1`, the growth in test [1] was -12.1% (active); in test [2] it was 53.4%; in [3], 46.6%; in [4], 50.6%; in test [5] it was 54.8%; in [6], 52.8%. In addition, the growth was 20.4% in test [9], 28.1% in test [7] and 28.5% in [8].

On to `O=C(Nc1cccc(-n2cc(-c3ccncc3)c(-c3ccc(Cl)c(O)c3)n2)c1)c1ccccc1`, for which the growth in test [1] is 67.9%; in test [2], 79.3%; in test [3], 83.1%; in [4], 109%; in [5] it was 53.2%; in [6], 90.3%. The growth was 72.3% in test [9], 67.5% in test [7] and 69.5% in test [8].

As for `O=C(/C=C/c1cc(-c2ccc3c(c2)OCO3)n[nH]1)c1ccc2c(c1)OCO2`, the growth in test [1] was 96.6%; in [2] it was 88.9%; in test [3], 74.5%; in test [4] it was 106%; in test [6], 95.1%; in test [9], 93.3%. Besides, the growth is 72.9% in test [7] and 83.4% in [8].

Turning to `COc1ccc(C2C=C(c3ccc(Cl)cc3)N=C3SC=C(C)N32)c(Br)c1` (stereo not drawn), the growth is 68.3% in test [1]; 46.4% in test [2]; 40.7% in test [3]; 65.2% in test [4]; 53% in test [5]; 49.9% in [6]. In addition, the growth was 90.2% in test [9], 7.84% (active) in test [7] and 29.5% in [8].

As for `COc1ccc(N2CCN(Cc3cc(C(=O)/C=C/c4c[nH]c5ccccc45)ccc3O)CC2)cc1`, the growth in test [1] was 107%; in test [2], 97.1%; in test [3], 55.9%; in test [4] it was 117%; in test [5] it was 97.4%; in test [6], 90.2%. For the same compound, the values for the growth in test [9], in test [7] and in test [8] were 106%, 95.8% and 95%, respectively.

As for `O=S(=O)(NCCNc1nccc(-c2c(-c3ccc(F)cc3)nc3sccn23)n1)c1ccc(F)cc1`, the growth in [1] is 76.3%; in [2], 73%; in [3], 42.7%; in test [4] it was 114%; in [5], 52.5%; in test [6], 62.7%. Moreover, the growth in test [9] was 96.8%; in [7], 64.3%; in [8], 73.9%.

As to `O=C(Nc1cccc(-n2cc(-c3ccncc3)c(-c3ccc(Cl)c(O)c3)n2)c1)Nc1ccc(Cl)c(C(F)(F)F)c1`, the growth was -60.4% (active) in test [1]; 7.46% (active) in [2]; -1.62% (active) in test [4]; 6.62% (active) in test [5]; 17.3% in test [6]; 11.1% in [9]. For the same compound, the growth in test [7] was -13.8% (active); in [8], -22.1% (active).

Consider `COc1ccc(-c2nc(N3CCCC3=O)sc2Br)cc1OC`, for which the growth is 86.5% in test [1]; 104% in test [2]; 93.6% in test [3]; 94.1% in [4]; 93% in test [5]; 99.4% in [6]. The growth in test [9] was 88.3%; in test [7], 96.4%; in test [8] it was 93.8%.

With `Nc1nnc(-c2ccc3ccccc3c2O)o1`, the growth was 97.9% in [1]; 95.9% in test [2]; 61.5% in [3]; 128% in test [4]; 91.7% in test [5]; 103% in test [9]. The growth is 88.7% in test [7] and 75.5% in test [8].

Consider `Cc1csc(NC(c2ccccc2)c2c(C)nc3ccccn23)n1` (stereo not drawn), for which the growth in test [1] was 107%; in test [2], 99.9%; in test [3] it was 76%; in [4], 111%; in test [5], 102%; in test [9], 70.9%. Also, the figures for the growth in test [7] and in test [8] were 101% and 92.3%, respectively.

As for `COc1cc(-c2nc(-c3nc4ccc(Cl)cc4[nH]3)cc3c2[nH]c2ccccc23)cc(OC)c1OC`, the growth in test [1] is 62%; in test [2] it was 66.1%; in test [3] it was 41.7%; in test [4], 93.6%; in [5], 66.4%; in test [6], 83.7%. Besides, the growth in test [9] is 78%; in test [7] it was 46.5%; in [8], 34.4%.

Consider `COc1ccc(C2C=C(c3ccc(OC)c(OC)c3)N=C3SC=C(C)N32)c(Br)c1` (stereo not drawn), for which the growth was 101% in test [1]; 108% in test [2]; 94.8% in test [3]; 107% in test [4]; 95% in test [5]; 99.9% in test [6]. Further, the figures for the growth in test [9], in test [7] and in test [8] were 115%, 101% and 84%, respectively.

On to `Nc1cc2c([nH]c[n+]2CC#CCCl)c(SCC#CCCl)n1`, for which the growth was -30% (active) in test [1]; -10.9% (active) in test [2]; -76.8% (active) in test [3]; -4.18% (active) in [4]; -34.7% (active) in test [5]; 6.37% (active) in test [6]. The growth was -52.1% (active) in test [9], 8.89% (active) in test [7] and -1.5% (active) in [8].
